ALR inh: blocks human ALR sulfhydryl oxidase activity; P55789; purified ALR, DTT oxidation, H2O2 HRP-luminol luminescence; inhibition, % (concentration not given with the values); 3.8% of 290,000 active; AID 485317;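 active = mean replicate inhibition above about 79%, with every replicate also reaching it, limit read from the data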
Target sequence (P55789 whole entry, looked up): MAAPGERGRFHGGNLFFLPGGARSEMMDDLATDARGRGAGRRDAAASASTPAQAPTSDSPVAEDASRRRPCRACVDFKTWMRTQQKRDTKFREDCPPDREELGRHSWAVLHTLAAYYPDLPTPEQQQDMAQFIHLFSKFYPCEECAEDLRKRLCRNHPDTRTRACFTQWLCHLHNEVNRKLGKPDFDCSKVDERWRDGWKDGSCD
Rtt109 HAT inh: blocks Candida albicans Rtt109/Vps75 acetyltransferase activity; purified Rtt109/Vps75, ThioGlo CoA-SH fluorescence, 4 h; Q5AAJ8; inhibition, % at 34.9 µM; 0.16% of 330,000 active;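 active = inhibition of at least 50% in every replicate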
Target sequence (Q5AAJ8 whole entry, looked up): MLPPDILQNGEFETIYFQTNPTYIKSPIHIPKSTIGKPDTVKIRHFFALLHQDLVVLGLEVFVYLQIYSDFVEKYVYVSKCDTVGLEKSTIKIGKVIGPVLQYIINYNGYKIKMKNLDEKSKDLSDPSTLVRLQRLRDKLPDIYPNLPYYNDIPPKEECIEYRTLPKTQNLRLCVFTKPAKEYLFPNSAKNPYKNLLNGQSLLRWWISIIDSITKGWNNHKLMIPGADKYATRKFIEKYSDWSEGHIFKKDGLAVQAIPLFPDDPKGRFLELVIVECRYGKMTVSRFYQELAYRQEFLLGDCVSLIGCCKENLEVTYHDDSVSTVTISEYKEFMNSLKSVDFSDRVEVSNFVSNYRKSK
LANA-H2A inh: blocks KSHV LANA binding to histone H2A/H2B; inhibition, % (no concentration beside the values); cell-free LANA-H2A/H2B peptide, fluorescence polarization; AID 2629; Q9QR71; 0.6% of 320,000 active; in the data active = inhibition mostly above about 10%, no sharp cut-off; inactive = mostly below about 6.7%
PRMT1 FP inh: PRMT1 (human) inhibition, primary screen. Q99873. recombinant PRMT1, activity-based probe fluorescence polarization. inhibition, % at 2.79 µM. 1.3% of 370,000 active;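 active = inhibition above about 21% made by adding two undisclosed values, limit read from the data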
rCAG binder: molecules binding r(CAG) RNA repeats; r(CAG) RNA repeat, TO-PRO-1 dye displacement fluorescence; inhibition, % at 3 µM; 1.3% of 370,000 active;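 active = inhibition above the plate cutoff, the mean of all test compounds on that plate plus 3 SD, cut at about 35% in these data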;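 note: 0% = DMSO alone and 100% = 100 µM mitoxantrone as full dye displacement; higher means more dye released from RNA so lower well fluorescence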
ABHD5-PLIN5 inh: blocks binding of human ABHD5 to perilipin-5. inhibition, % at 4 µM. 0.78% of 360,000 active. Split G. princeps luciferase complementation, luminescence, 4 h. Q00G26+Q8WTS1;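 active = inhibition above the mean inhibition across every tested compound plus 3 SD, cut at about 22% in these data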;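 note: 0% = DMSO only wells and the 100% control is not disclosed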
ABHD5-PLIN5 conf: confirmation of human ABHD5-PLIN5 interaction inhibitors; inhibition, % at 4 µM; biochemical ABHD5-PLIN5 interaction, luminescence; shares compounds with ABHD5-PLIN5 inh; 67% of 2,200 active; AID 651612; in the data active = inhibition above about 23%;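 note: 0% = DMSO vehicle wells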
HNF4 counter: active in HNF4 split-luciferase counter-screen for ABHD5-PLIN5 inhibitors. HNF4 dimerization, luminescence, biochemical. AID 651674. inhibition, % at 4 µM. shares compounds with ABHD5-PLIN5 inh. 77% of 2,200 active;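 active = mean inhibition across replicate wells exceeding the computed hit threshold, cut at about 13% in these data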;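 note: light from luciferase halves that rejoin when HNF4 fusion proteins dimerize; 0% = DMSO only wells and the 100% control is not given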
Numbers without * were called inactive; ? = inconclusive; . = not tested or not shown. A selection: hits, their analogues and other compounds. The true share with any hit is near 5.9%.

SMILES	ALR inh	Rtt109 HAT inh	LANA-H2A inh	PRMT1 FP inh	rCAG binder	ABHD5-PLIN5 inh	ABHD5-PLIN5 conf	HNF4 counter
COC(=O)[C@]12C[C@H](CC(=O)NCCCCc3ccccc3)C(=O)N(Cc3cccc4ccccc34)C1=C[C@H](C(C)(C)C)O[C@@H]2C	.	.	.	0	3	.	.	.
O=C(Cn1cc(/C=C\[N+](=O)[O-])c2ccccc21)Nc1ccccc1	-8	-4	-2	4	20	27*	96*	83*
O=C(/C=C/c1ccc([N+](=O)[O-])cc1)c1cccnc1	2	13	-1	11	-1	30*	83*	93*
O=C(Nc1c(-c2ccc(F)cc2)nc2ncccn12)c1ccc(F)cc1	.	.	.	2	1	.	.	.
O=S(=O)(O)c1ccc(O)c2cc(Nc3ccccc3)ccc12	.	7	.	43*	97*	-9	.	.
Cc1nc(SCC(=O)c2ccc(Cl)cc2)c([N+](=O)[O-])[nH]1	99*	6	4	6	10	-3	.	.
COCC(=O)Nc1ccccc1-c1ccccc1	-10	-2	4	-5	2	0	.	.
COc1ccccc1CNc1nc(NCc2ccc3occc3c2)c2sccc2n1	.	.	.	-7	3	24*	8	16*
COc1ccc(/C=C/c2cc(-c3ccc(C)cc3)o[n+]2C)cc1	6	-10	-2	2	14	28*	44*	31*
CCOC(=O)c1[nH]c2ccccc2c1NC(C)=O	-7	12	2	4	0	2	.	.
NS(=O)(=O)OCC1CCCCC1	10	-8	-2	-5	3	7	.	.
CSc1nc(O)c(C(c2ccc(O)cc2)c2c(O)nc(SC)[nH]c2=O)c(=O)[nH]1	84*	6	-6	7	-3	50*	83*	81*
Cc1cn(CC(=O)NCCCn2ccnc2)c(=O)[nH]c1=O	.	9	.	2	0	4	.	.
C[C@H]1[C@@H](OC(=O)NCc2cccc(Cl)c2)CC[C@@]23CCCN2C(=O)CCC[C@@H]13	.	.	.	6	.	.	.	.
CCC(C)NC(=O)Nc1ccc2c(c1)N(C)C(=O)c1ccccc1S2 (stereo not drawn)	-3	29	3	-1	0	46*	60*	0
COc1ccc(-c2cc(C(=O)NCC3CCCCC3)[nH]n2)c(C)c1	.	.	.	-6	-3	-8	.	.
COc1ccc(C(C)NC(=O)c2ccc(Cl)cc2)cc1OC (stereo not drawn)	-6	-1	-5	2	-2	-2	.	.
C#CCN(C[C@@H]1[C@@H](OC(=O)Nc2cccs2)[C@@H](OC(=O)Nc2cccs2)Cn2c(=O)ccc(=O)n21)S(=O)(=O)c1ccc(C)cc1	.	.	.	-1	20	61*	87*	50*
Fc1cccc(Cc2noc(CN3CCSCC3)n2)c1	-2	-10	0	-1	-4	1	.	.
Cc1nnc(SCC(=O)Nc2ccccc2)[nH]c1=O	-2	2	8	1	-1	1	.	.
CCCC/C=C1/CCC(CN(C)C)C1=O (stereo not drawn)	.	8	.	.	.	-2	.	.
N=c1sccn1CC(=O)Nc1ccc(SC(F)F)cc1	98*	-2	3	20	4	-3	.	.
COC(=O)[C@]12C[C@H](CC(=O)NCc3ccccc3)C(=O)N(Cc3ccco3)C1=C[C@H](C(C)C)O[C@@H]2C1CC1	.	.	.	0	3	.	.	.
COc1ccc(-c2csc(NC3OC(=O)c4c3ccc(OC)c4OC)n2)cc1OC (stereo not drawn)	8	-6	0	1	1	34*	63*	49*
COc1ccc(OC)c(-n2c(=S)[nH]c3cc(C(=O)N(C)Cc4ccccc4)ccc3c2=O)c1	18	-1	-2	0	2	-3	.	.
SMILES	ALR inh	Rtt109 HAT inh	LANA-H2A inh	PRMT1 FP inh	rCAG binder	ABHD5-PLIN5 inh	ABHD5-PLIN5 conf	HNF4 counter
Cc1cc(C(=O)N2CCCC(C)(C(=O)NS(=O)(=O)C3CC3)C2)n(C(C)(C)C)n1 (stereo not drawn)	.	.	.	-1	2	1	.	.
O=[N+]([O-])c1ccc(S(=O)(=O)c2cccc(C(F)(F)F)c2)nc1	-9	?	-5	.	.	52*	88*	113*
Cc1cc(C)c2nc(N(CCCN(C)C)C(=O)c3ccc4c(c3)OCCO4)sc2c1	-16	17	-4	-3	1	27*	19	3
O=C1NC(=O)C2(N1)c1ccccc1-c1ccccc12	.	-8	.	1	2	-2	.	.
Cc1cccc(OCc2nnc(SC(C)C(=O)O)n2Cc2ccccc2)c1 (stereo not drawn)	-3	-3	3	-1	7	-12	.	.
CCc1cc(C(c2ccc(OC)c(OC)c2)N2CCOCC2)c(NC(=O)c2ccccc2)s1 (stereo not drawn)	5	-8	2	5	4	33*	99*	86*
CCOC(=O)C1=CCN(S(=O)(=O)c2ccccc2Cl)C1c1cccc(F)c1 (stereo not drawn)	.	.	.	0	-1	-1	.	.
Cc1ccc(NC(=O)CN(C)C(=O)COc2ccc(Br)cc2)cc1	.	.	.	-3	4	-3	.	.
CC1(c2ccc([N+](=O)[O-])cc2)Nc2ccccc2S1 (stereo not drawn)	11	1	-1	45*	12	35*	-5	-9
CC(=O)C(C(C)=O)C1(O)C(=O)c2ccccc2C1=O	34	-1	-4	5	-4	41*	4	11
CC(C)(C)NCC(=Cc1ccccc1)C(=O)c1ccccc1	.	-16	.	0	0	41*	69*	54*
O=C(Nc1ccc2c(c1)OCO2)c1cc(C2CCCCN2C(=O)c2ccc3c(c2)CCO3)on1 (stereo not drawn)	.	.	.	2	2	7	.	.
